Screening data deposited in PubChem BioAssay by National Center for Advancing Translational Sciences (NCATS).
Pf Dd2 inh – Plasmodium falciparum Dd2 growth inhibition; P. falciparum Dd2 growth, SYBR Green, 72 h; Potency, µM (top dose mostly 28.9 µM), usual class: inhibitors; 120,000 tested, 4.3% active; AID 1347417; active = well fitted inhibition curve with a large enough effect; note: nearly all actives have a fitted effect of over 65% in size
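Readout: SYBR Green fluorescence, 485 nm excitation, 535 nm emission, after ~16 h lysis at 37C. Before that, Dd2-infected red cells (2.5% hematocrit) grew 72 h with compound, 29 uM top final concentration.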
A number is an active result; 0 = inactive; [ ] = another dose, or the depositor's remark. The sample as a whole holds a higher share of hits than the screen did.

SMILES	Pf Dd2 inh
Cc1ccccc1NC(=O)N1CCOCC1CC(=O)NCc1cccnc1 (centres undefined)	0
Cc1cc(C)cc(C(=O)NC2CCN(c3cc(-c4ccccc4)[nH]n3)C2)c1 (centres undefined)	0
O=c1n(-c2ccncc2)nc2n1CCN(CC1CC1)C2	0
CC(C)(C)c1nnc([C@H]2CCN(Cc3cnc4ccccc4c3)C2)o1	0
CCNC(=O)c1ccc2c(c1)C1(CCN(CC3CC3)C1)CN2Cc1ccccc1 (centres undefined)	0
CCOc1cc(CNc2ccc(C(=O)O)cc2)ccc1OCc1ccccc1	0
O=C(NCCc1noc(-c2ccncc2)n1)c1n[nH]c2c1CCCCCC2	0
CN(Cc1ccccc1)Cc1cn([C@H]2CO[C@H]3[C@@H]2OC[C@@H]3NC(=O)Nc2ccc(Oc3ccccc3)cc2)nn1	0
CN1CCN(c2nc3c(c(=O)[nH]2)CCN(Cc2ccccc2Br)CC3)CC1	0[5.79 µM]
CCc1ccc(-n2c(SCc3nc(-c4cc(OC)ccc4OC)no3)nnc2-c2ccccc2)cc1	11.2µM
O=C1COc2ccc(-c3ccncc3)nc2CN1Cc1ccc(C(F)(F)F)cc1	0
CCn1nc(CC(C)C)cc1C(=O)NCc1cc(-c2cccc(F)c2)no1	0
CN(C)C(=O)N1CCc2nc(-c3ccccc3)nc(-c3ccc(Cl)cc3)c2C1	0
Cn1cc(-c2cc(=O)c3ccnc(Nc4ccc5[nH]ccc5c4)c3o2)cn1	7.1µM
COc1cccc(CNC(=O)C2Cn3cccc3C(=O)N2)c1OC (centres undefined)	0
COc1ccc(-c2n[nH]c3c2CC(=O)N(CC2CC2)C3)cc1OC	0
CN1Cc2c(cc(N3CCOCC3)nc2-c2cnn(C)c2)C1=O	0
Cc1nn2c(c1-c1ccccc1[S+](C)(=O)[O-])N(C(=O)COc1ccccc1)CCC2	0
O=C1c2ccccc2-c2onc3c(NCCO)cc(NC4CCCCC4)c1c23	8.9µM
Cc1cccc(S(=O)(=O)c2cn(Cc3ccccc3)c3cc(N4CCC(C)CC4)c(F)cc3c2=O)c1	10µM
CCN(CC)c1ccc(CN(C(=O)Cc2coc3ccc(C)cc23)C2CCS(=O)(=O)C2)cc1 (centres undefined)	13µM
Cc1ccc(C2NC(=O)N(CC(=O)Nc3ccc(Br)cc3F)C3=C2C(=O)OC3)cc1 (centres undefined)	0
COc1cccc(C(=O)NCC2CCCN(Cc3nc4ccccc4[nH]3)C2)c1OC (centres undefined)	0
O=C1CCC2(CNC(=O)c3ccoc3)CCC=C2N1 (centres undefined)	0
CS(=O)(=O)c1ccc(CN2CC[C@H](c3nc4ncccc4[nH]3)C2)cc1	0
SMILES	Pf Dd2 inh
Cc1ccccc1C(=O)N(C)Cc1ccc(F)cc1	0
CCN1CCC2(Cc3ccccc3CN(C(=O)Cc3ccccc3)C2)C1 (centres undefined)	11µM
CC1=C[C@@H](CN(CC2CC2)CC2CC2)[C@H](C(C)C)C[C@H]1Cc1nc2ccncc2[nH]1	0
Cc1ccc(-c2nc(C(=O)NCc3ccc(F)cc3F)no2)cc1	0
CC(C)N1CCOC(CC(=O)NCc2cc(N3CCOCC3)ncn2)C1 (centres undefined)	0
CCCCN(C)S(=O)(=O)c1ccc(C(=O)Nc2sc3c(c2C(=O)OCC)CCN(C(C)C)C3)cc1	6.3µM
Cc1ccc(-c2onc(C)c2C)cc1S(=O)(=O)N1CCN(c2ccccc2F)CC1	0
CC(C)(C)OC(=O)N1CCC(c2c(C(=O)N3CCC(c4ccccc4)C3)cnn2-c2cccc(Cl)c2)CC1 (centres undefined)	3.5µM
CC1=C(C(=O)OC(C)C)C(c2ccccc2C)N2C(CC(=O)NC3CC3)=CSC2=N1 (centres undefined)	7.9µM
